Not all results are given here.
aSyn UTR act: Activators via SNCA 5'UTR binding, MLPCN; alpha-synuclein 5'UTR reporter, activators screen; activity score, % (tested at 7.5 µM), hits read low; 7.1% of 300,000 active; AID 1814, 2009; in the data active = activity score below about -60%
Numbers without * were called inactive.

SMILES	aSyn UTR act
CCC1CCc2sc(C(=O)NCc3ccccn3)cc2C1 (stereo not drawn)	-92.3*
c1ccc2cc(OCc3nc4ccccc4[nH]3)ccc2c1	-166.5*
CC(/C=N/NC(=O)c1cc(-c2ccncc2)nc2ccccc12)=C\c1ccco1	86.1
Cc1ccnc(NC(=O)/C=C/c2ccccc2[N+](=O)[O-])c1	-118.2*
Cc1oc(-c2ccc3ccccc3c2)nc1CN(C)C(C)c1ccncn1 (stereo not drawn)	-80.4*
O=C(CSCC(=O)N1CCCCC1)Nc1nc(-c2ccc(Cl)s2)cs1	-118.1*
Clc1ccc2c(c1)C(C1=NCCN1)c1ccccc1CS2 (stereo not drawn)	78.7
Cc1ccc(C(=O)Nc2ncc(Cc3ccc(SC(F)F)cc3)s2)cc1	-162.7*
CC(C)(C)c1ccc(C(=O)Nc2sc3c(c2C(=O)O)CCC3)cc1	95.0
Cn1c(CSc2nc3ccccc3s2)nc2ccccc21	-139.6*
Cc1ccccc1Cn1nnc(-c2ccc3c(c2)OCO3)n1	-167.6*
CCc1ccc(NC(=O)c2cc(C(C)C)on2)cc1	-102.5*
Cc1cc(C)cc(NC(=O)Nc2ccc(-n3ccc(C(F)(F)F)n3)cc2)c1	-77.0*
Cc1ccc(C2=NN(S(C)(=O)=O)C(c3cccs3)C2)cc1 (stereo not drawn)	-146.0*
O=C(Nc1ccc2c(c1)OCCO2)c1ccc(CN2CCOCC2)cc1	-148.1*
Cc1ccccc1C(=O)N/N=C/c1ccsc1C	-147.5*
C/C(=N\Nc1nccnc1Cl)c1ccc(F)cc1	-104.3*
COc1ccc2nc(NC(=O)c3ccc4ncsc4c3)sc2c1	-133.7*
COc1ccc(-c2nc(-c3ccccc3OC)no2)cc1OC	-230.9*
CCSc1nc2c(cnn2-c2ccccc2)c(=O)n1N	-105.4*
CCOC(=O)C1CCCCN1C(=O)CCc1nnc(-c2ccc3c(c2)OCO3)o1 (stereo not drawn)	-65.2*
Fc1ccccc1N=C1NN=C(c2ccccc2)CS1	-199.2*
CCN1CCN(Cc2ccc(NC(=O)c3ccc(C)c(NC(=O)C(=O)c4c[nH]c5ccccc45)c3)cc2C(F)(F)F)CC1	111.6
Cc1ccc(NCCC(=O)c2cccs2)cc1	-164.0*
Cn1ccc(NC(=O)Nc2ccc(Cl)cc2Cl)n1	-112.5*
SMILES	aSyn UTR act
Oc1ccc(CNc2ccc(F)cc2)c2cccnc12	75.6
O=C(Nc1cccc(/C=C/c2nc3ccccc3c(=O)[nH]2)c1)c1ccccc1Cl	-131.8*
O=C(NCCN1CCOCC1)c1noc2c1CCc1ccccc1-2	-103.8*
C/C(=N\NC(=O)c1ccccc1)c1ccccc1F	-88.3*
COc1cccc(CN(C)C(=O)CCc2nnc(-c3ccsc3)o2)c1	-79.7*
Cc1nnsc1C(=O)N/N=C/c1ccc2ccccc2c1O	120.0
Cc1ccc(/C=C/C(=O)Nc2ccc(N(C)C)cc2)o1	-193.3*
CC(C)(C)c1ccc(C(=O)O/N=C(\N)c2ccccn2)cc1	94.0
CC(C)OC(=O)c1ccc(NC(=O)c2ccccc2)cc1	-78.3*
O=C(c1ccco1)N1CCC(c2ccccc2)C1 (stereo not drawn)	-108.6*
O=C(Nc1nc(-c2cccs2)cs1)c1ccc(S(=O)(=O)N2CCCC2)cc1	-95.7*
CCOc1ccc(Nc2nc3cc(S(=O)(=O)N(CC)CC)ccc3o2)cc1	78.3
O=C1/C(=C/c2ccc(N3CCOCC3)o2)SC(=Nc2ccccc2)N1CCc1c[nH]c2ccccc12	-120.8*
COc1ccccc1OCC(=O)NC1CCCCCC1	-76.4*
Brc1cccc(-c2n[nH]c(-c3ccccc3)n2)c1	-76.9*
NC(=O)Cn1nnc(-c2ccc(NC(=O)c3ccc(F)cc3)cc2)n1	-72.8*
O=[N+]([O-])c1ccc(N/N=C/c2c[nH]c3ccccc23)cc1	-138.7*
O=C(c1cc(-c2cccs2)on1)N1CCCc2ccccc21	-78.7*
O=C(Nc1nnc(CC2=CCCCC2)s1)Nc1ccccc1F	-80.9*
O=C(Nc1ccccc1)Nc1cc(OCC(F)(F)F)cc(OCC(F)(F)F)c1	74.4
Cc1ccccc1C(=O)NC(C(=O)Nc1nc2c(s1)CCCC2)C(C)C (stereo not drawn)	-66.0*
O=C(NN/C(=N/S(=O)(=O)c1ccc(Cl)cc1)c1ccccc1)c1cccc(Cl)c1	-124.3*
O=C(N/N=C/c1cc([N+](=O)[O-])ccc1O)c1cccc(NC(=O)c2cccc(Cl)c2)c1	60.4
COc1ccc(/C(C)=N/NC(=O)c2nc(C)cc(C)n2)cc1	-114.3*
COc1ccc(OC(=O)NCCc2ccccc2)cc1	-133.5*
SMILES	aSyn UTR act
COCCNC(=O)c1noc2c1CCc1cc(OC)ccc1-2	-98.3*
Cn1c2c(c(=O)[nH]c1=O)C(c1ccc(O)cc1)C1=C(N2)c2ccccc2C1=O (stereo not drawn)	-66.8*
CC1CCN(C(=O)CSc2nc3ccccc3[nH]2)CC1	-105.1*
O=C(Nc1ccc(Cl)cc1)N1CCc2ccccc2C1	-208.7*
COc1ccc2c(c1)CC/C2=N\NC(=O)c1ccccc1	-111.3*
CCC(=O)Nc1ccc(/C=C(\C(C)=O)C(=O)c2ccccc2)cc1	-77.5*
C=CC(C)N1C(=O)S/C(=C\c2ccc(N3CCOCC3)cc2C)C1=O (stereo not drawn)	-119.6*
O=C(Nc1cnn(Cc2c(Cl)cccc2Cl)c1)c1ccc([N+](=O)[O-])cc1	-64.6*
Cn1c(SCCOc2ccc(F)cc2)nnc1-c1ccncc1	-62.4*
Cc1cc(C(=O)COC(=O)c2ccc(O)cc2)c(C)n1Cc1ccco1	-139.7*
COCc1cccc(NC(=O)CCc2ccccc2)c1	-99.4*
C/C(N)=C(/C#N)C(=O)CSc1nnc(Nc2cccc(C)c2C)s1	-116.7*
O=C(Nc1cccc(S(=O)(=O)N2CCCCC2)c1)c1ccc([N+](=O)[O-])o1	-268.3*
O=C(Nc1ccc(Cl)cc1F)c1ccccc1Br	-206.7*
CCOC(=O)c1ccc(NC(=O)N2CCCCC2)cc1	-91.9*
O=C(COc1ccc(Cc2ccccc2)cc1)c1ccc(F)cc1	-71.8*
O=C(Nc1nc2ccccc2[nH]1)c1ccc(F)c(S(=O)(=O)N2CCOCC2)c1	-98.7*
Cc1ccc(NC(=O)c2ccc(CSc3ccccn3)cc2)cc1	-92.9*
O=C(Nc1ccccc1)N(CCCN1CCOCC1)Cc1ccccc1F	-84.2*
O=C(NC(Nc1nc2ccc([N+](=O)[O-])cc2s1)(C(F)(F)F)C(F)(F)F)c1cccnc1	59.7
Cc1ccc2nsnc2c1NC(=O)CCl	-82.3*
CCN1Cc2c(/C=C/c3ccccc3)nc3ccc(OC)cc3c2N(c2cccc(Cl)c2)C1	-66.1*
N=c1n(CCN2CCOCC2)c2ccccc2n1CC(=O)c1ccc(Cl)c(Cl)c1	-66.0*
CCOC(=O)c1cn2nc(SCc3ccccc3)nc2nc1C	-105.3*
CCOc1ccc(NC(=O)c2ccccc2CO)cc1	-85.7*
SMILES	aSyn UTR act
Cc1cc(=O)oc2cc(NC(=O)c3cccc(Br)c3)ccc12	-166.1*
CN(C)/C=C/C(=O)c1cnc(-c2ccc(Cl)cc2)s1	-90.4*
CCOc1ccc(-n2c(SCc3ccc([N+](=O)[O-])cc3)nnc2-c2ccccc2)cc1	56.0
CC(C)N(Cc1nccn1C)C(=O)CCc1nnc(CCCc2ccccc2)o1	-119.9*
C=CCn1c(NC(=O)c2ccc(C)cc2)nc2ccccc21	-111.2*
CC(C)n1cnc2cc(NCc3ccccn3)ccc21	-97.5*
O=C(NCc1cccs1)c1cc2c(s1)-c1ccccc1OC2	-89.8*
CCCCOc1ccc(C(=O)Nc2cccc(C)n2)cc1	-67.8*
COc1ccc(-n2c(C)nc3c(cnn3-c3ccc(C)c(C)c3)c2=O)cc1	-84.9*
C/C(N)=C(/C#N)C(=O)CSc1ccc2c(c1)OCCO2	-125.3*
O=C(Nc1nnc(C(F)(F)F)s1)C1COc2ccccc2O1 (stereo not drawn)	-69.1*
COc1cnc(-c2ccccn2)nc1N(C)c1ccccc1	88.6
CCOc1ccc(NC(=O)c2ccc3nccnc3c2)cc1	-113.4*
Cc1ccc(/C=N/n2c(C)nc3ccccc3c2=O)s1	-89.9*

Bioassay records: PubChem, Broad Institute
